PubChem BioAssay AID504900 (The Scripps Research Institute Molecular Screening Center, 2011)
This is one part of the list. Values without a mark were called inactive. Rule as the data show it: active = inhibition above about 32%; inactive = the rest.

Target: Mu-type opioid receptor (Homo sapiens) + Delta-type opioid receptor (Homo sapiens) (UniProt P35372+P41143)
Assay: OPRM1-OPRD1 heterodimer inverse agonism – cell-based, luminescence, confirmation (AID 504900);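 also: 0% = cells with DMSO and 100% = wells lacking cells with DMSO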
Conditions: cells expressing OPRM1/OPRD1 heterodimer, at 9.3 µM, stronger effect = higher value

Chain of Mu-type opioid receptor (Homo sapiens) + Delta-type opioid receptor (Homo sapiens) (P35372 whole entry, looked up): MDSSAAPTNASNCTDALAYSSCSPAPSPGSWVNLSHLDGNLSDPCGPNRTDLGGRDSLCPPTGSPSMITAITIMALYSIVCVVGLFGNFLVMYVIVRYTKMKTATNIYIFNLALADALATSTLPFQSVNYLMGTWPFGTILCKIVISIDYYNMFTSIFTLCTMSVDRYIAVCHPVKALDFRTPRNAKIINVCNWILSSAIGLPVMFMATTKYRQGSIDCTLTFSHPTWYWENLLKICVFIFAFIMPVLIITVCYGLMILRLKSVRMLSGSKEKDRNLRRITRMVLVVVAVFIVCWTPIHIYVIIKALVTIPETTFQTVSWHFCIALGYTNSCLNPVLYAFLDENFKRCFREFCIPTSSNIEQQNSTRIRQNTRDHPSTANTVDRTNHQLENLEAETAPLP
Chain of Mu-type opioid receptor (Homo sapiens) + Delta-type opioid receptor (Homo sapiens) (P41143 whole entry, looked up): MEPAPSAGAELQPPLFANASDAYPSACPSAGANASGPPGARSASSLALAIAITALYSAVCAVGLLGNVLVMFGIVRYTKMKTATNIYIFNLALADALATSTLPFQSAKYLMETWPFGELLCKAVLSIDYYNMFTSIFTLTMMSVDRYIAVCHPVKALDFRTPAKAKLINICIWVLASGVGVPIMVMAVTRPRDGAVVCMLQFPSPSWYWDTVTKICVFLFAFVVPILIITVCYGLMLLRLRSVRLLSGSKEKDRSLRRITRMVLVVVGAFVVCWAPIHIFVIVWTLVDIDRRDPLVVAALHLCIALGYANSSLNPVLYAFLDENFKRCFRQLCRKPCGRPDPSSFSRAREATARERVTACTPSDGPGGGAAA

Structure (SMILES)	inhibition [%]
CC1=CC(=Cc2sc3ccccc3[n+]2C)C=C(C)O1	-2.66
CCOC(=O)c1c(N)n(CCN2CCOCC2)c2nc3ccccc3nc12	3.09
